Laboratory results: article PMC4336329 (PLoS ONE, 2015)
Screen size: about 310,000 compounds; about 14,000 (4.5%) showed an effect of 50% or more. Effects have a minus sign here. The entries come from a sample that favours strong results as a whole.

target: human ether-à-go-go-related gene (hERG) potassium channel (human, UniProt Q12809); experiment: primary screen, population patch clamp on CHO cells stably expressing hERG; higher = less effect of the substance
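Also: peak tail current of the secondary pulse compared with the same well before compound.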

human ether-à-go-go-related gene (hERG) potassium channel, sequence (Q12809 whole entry, looked up): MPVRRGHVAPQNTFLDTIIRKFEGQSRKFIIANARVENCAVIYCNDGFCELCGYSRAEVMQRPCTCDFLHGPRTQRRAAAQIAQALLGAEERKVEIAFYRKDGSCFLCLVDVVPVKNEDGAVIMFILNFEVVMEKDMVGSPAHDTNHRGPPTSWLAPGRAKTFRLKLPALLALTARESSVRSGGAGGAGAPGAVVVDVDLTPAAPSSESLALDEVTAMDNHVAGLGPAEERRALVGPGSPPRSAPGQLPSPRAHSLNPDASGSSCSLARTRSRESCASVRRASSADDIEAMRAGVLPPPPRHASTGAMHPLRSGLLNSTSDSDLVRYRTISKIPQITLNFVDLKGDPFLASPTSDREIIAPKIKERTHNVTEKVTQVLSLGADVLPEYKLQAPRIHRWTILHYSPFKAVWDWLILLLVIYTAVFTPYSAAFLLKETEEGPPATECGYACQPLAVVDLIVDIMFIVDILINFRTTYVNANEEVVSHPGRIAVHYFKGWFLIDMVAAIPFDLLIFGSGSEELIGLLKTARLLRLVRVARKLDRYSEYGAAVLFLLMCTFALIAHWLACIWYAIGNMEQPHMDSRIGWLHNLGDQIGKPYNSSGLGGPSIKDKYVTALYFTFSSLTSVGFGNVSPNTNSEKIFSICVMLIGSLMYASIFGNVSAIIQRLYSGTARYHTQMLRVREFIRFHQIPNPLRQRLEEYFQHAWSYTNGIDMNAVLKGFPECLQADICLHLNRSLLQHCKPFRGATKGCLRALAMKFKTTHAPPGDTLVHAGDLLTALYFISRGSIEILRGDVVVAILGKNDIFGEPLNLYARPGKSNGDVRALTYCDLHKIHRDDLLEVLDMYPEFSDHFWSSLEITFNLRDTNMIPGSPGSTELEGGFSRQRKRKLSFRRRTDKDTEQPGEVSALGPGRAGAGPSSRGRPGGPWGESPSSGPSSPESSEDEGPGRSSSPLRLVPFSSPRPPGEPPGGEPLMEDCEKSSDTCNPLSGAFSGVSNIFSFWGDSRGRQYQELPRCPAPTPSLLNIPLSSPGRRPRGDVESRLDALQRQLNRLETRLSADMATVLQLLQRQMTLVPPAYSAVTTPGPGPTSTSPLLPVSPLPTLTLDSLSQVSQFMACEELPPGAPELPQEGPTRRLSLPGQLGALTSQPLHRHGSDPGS

| Compound | hERG current change (%, negative = inhibition) at 10uM |
| --- | --- |
| Cc1cccc(NC(=O)/C(=C\c2ccco2)NC(=O)c2ccccc2)c1 | -22.4% |
| COc1ccccc1-c1c(C)nn2c(N3CCCCCC3)cc(C)nc12 | -8.02% |
| CCCOc1cccc(NC(=O)OC2CCN(C)CC2)c1.O=C(O)/C=C/C(=O)O | -15.7% |
| COc1ccc(-c2c(C)nc(N)nc2-c2ccc(OCc3ccc(C)cc3)cc2O)cc1OC | 4.25% |
| Cc1ccc(-n2nc3c(=O)n(C(C)C(=O)NCCCc4ccccc4)nc(C)c3c2C)cc1 (stereo not shown) | -55.2% |
| CN(C(=O)c1ccc(OC2CCN(Cc3ccccn3)CC2)cc1)C1CCCCC1 | -9.82% |
| Fc1ccc(C(c2nnnn2C2CCCC2)N(Cc2ccco2)CC2CCCO2)cc1 (stereo not shown) | -28% |
| COCCCNC(=O)CS(=O)(=O)Cc1nc(-c2cccc(OC)c2)oc1C | 7.73% |
| COc1ccccc1OCC(O)Cn1nc(C)cc1C (stereo not shown) | 9.76% |
| CC1CCCN(CCOc2ccc(Br)cc2)C1 (stereo not shown) | -51.3% |
| c1ccc(-c2c(-c3ccccc3)n(Cc3ccco3)c3ncnc(NCCCn4ccnc4)c23)cc1 | -71.6% |
| Cc1ccc(C(=O)Nc2ccc(NC(=O)c3ccc(C)o3)cc2)o1 | -1.94% |
| NC(N)=NCCCC(NC(=O)c1ccccc1)C(=O)Nc1ccc2ccccc2c1 (stereo not shown) | 12.5% |
| CC1CCCC/C1=N\NC(=S)Nc1cccnc1 (stereo not shown) | 15.8% |
| COc1ccccc1NC(=O)N1CCC(C(=O)c2ccc(Cl)cc2)CC1 | -72.7% |
| Oc1c(Cl)cc(Cl)cc1C=Nc1ccc2c(c1)OCCO2 | 21.2% |
| COc1ccccc1-c1noc(CCC(=O)Nc2ccccc2Cl)n1 | -4.71% |
| CCN(CC)CCNC(=O)c1sc2ncn(CC(=O)Nc3ccc(C)c(Cl)c3)c(=O)c2c1C | -51.8% |
| O=C(c1ccc(Br)o1)N1CCN(c2ccccn2)CC1 | -19.3% |
| Cc1csc(NC(=O)Cc2ccccc2[N+](=O)[O-])n1 | 8.85% |
| O=C(O)c1ccccc1C(=O)NCC(O)COc1ccc(Cl)cc1 (stereo not shown) | 2.34% |
| CCOC(=O)C1CCCN(C(=O)c2cn(CC(C)C)c(=O)c3cc(OC)c(OC)cc23)C1 (stereo not shown) | 5.47% |
| CCOC(=O)C1=C(COC(=O)CC(C)c2ccccc2)NC(=O)NC1C (stereo not shown) | -17.8% |
| CCOc1ccc(N2C(=O)CC(Sc3nc(-c4cccs4)cc(C(F)(F)F)c3C#N)C2=O)cc1 (stereo not shown) | 10.2% |
| COc1cc(C(=O)O/N=C(\N)c2ccc([N+](=O)[O-])cc2)cc(OC)c1OC | -45.2% |
